# Reference: PubChem BioAssay
# Several values for one entry are separate records, joined by “and”; a condition that tells them apart may be missing. Equal values may be shown once. More than one record can exist for a structure, and the calls need not agree. Activity calls are given as the source filed them.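 How the source made its calls, unless noted: active means inhibition at or above 50% relative to wild type and mutant plate controls; inactive means inhibition below 50%.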
# How the values were obtained:
# [1] = inhibitors of TNFa-induced NFkB p65 translocation, primary screen, imaging, HUVEC, MLSMR starter and 10KST1 sets (AID 438;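 active means inhibition above 20% together with a positive visual image hit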;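 further: compound added about 3h40 before a 20 min TNFalpha stimulation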;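 on inhibition: signal is the nuclear over cytoplasmic p65 intensity ratio per well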); settings: HUVEC TNFa-induced p65 nuclear translocation; cell count: measured here: nuclei count (cytotoxicity indicator), at 2.08 µM; inhibition: at 2 µM, stronger effect = higher value, 0% TNFa-plus-vehicle, 100% no-TNFa wells
# [2] = inhibitors of mutant huntingtin aggregation, primary screen, imaging, exon1htt(103Q)mCFP cells, high-content imaging (AID 483;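 active means visual image review flags a hit and inhibition of aggregation exceeds 20%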;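 further: compound exposure lasted 3 days before fixation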;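 on nuclei count: percent of the per-plate median nuclei count of sample wells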); settings: exon1htt(103Q)mCFP cell line, aggregate imaging, at 2 µM; inhibition of aggregation: stronger effect = higher value; nuclei count: measured here: cell count, toxicity
# [3] = inhibitors of E-selectin induction by TNFa, primary screen, imaging, HUVEC, immunofluorescence, MLSMR starter and 10KST1 sets (AID 487;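 active means visually confirmed hit in the image check and inhibition above 20%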;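 on inhibition: signal is fraction of cell area covered by stained E-selectin grains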;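 on nuclei count: 100% = median nuclei count of all wells on the same plate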); settings: HUVEC TNFalpha-induced E-selectin immunofluorescence imaging, at 2 µM; inhibition: stronger effect = higher value; nuclei count: measured here: cell number, toxicity
# [4] = DUSP6 inhibitors restoring Erk phosphorylation by chemical complementation, primary imaging in DUSP6-transfected HeLa (AID 609;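 active means compounds giving at least 50% inhibition in the cell-based MKP-3 phosphatase rescue imaging test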;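 on inhibition: phospho-Erk level distribution per well compared with pooled transfected vehicle control wells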); settings: HeLa MKP-3 transfected, phospho-Erk imaging KS statistic, at 10 µM, cells stimulated with TPA for 15 min
# [5] = biological target: Dual specificity protein phosphatase 6 (Homo sapiens) (UniProt Q16828); experiment: as above; settings: HeLa MKP-3 transfected, phospho-Erk imaging KS statistic; at 10 µM; stronger effect = higher value; cells stimulated with TPA for 15 min
# Dual specificity protein phosphatase 6 (Homo sapiens), sequence (Q16828 whole entry, looked up): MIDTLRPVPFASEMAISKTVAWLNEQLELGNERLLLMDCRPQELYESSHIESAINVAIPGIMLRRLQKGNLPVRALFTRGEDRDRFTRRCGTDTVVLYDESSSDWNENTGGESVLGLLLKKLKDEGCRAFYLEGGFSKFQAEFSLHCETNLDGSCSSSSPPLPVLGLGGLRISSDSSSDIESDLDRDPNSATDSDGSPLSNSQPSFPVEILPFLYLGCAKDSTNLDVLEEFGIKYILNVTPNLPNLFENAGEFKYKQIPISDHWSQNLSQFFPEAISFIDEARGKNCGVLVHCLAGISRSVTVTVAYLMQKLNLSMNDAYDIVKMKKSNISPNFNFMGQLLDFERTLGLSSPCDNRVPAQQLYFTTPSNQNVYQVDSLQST
# [6] = biological target: Voltage-gated potassium channel subunit beta-2 (Rattus norvegicus) (UniProt P62483); experiment: KvBeta enzyme negative modulators, primary screen, biochemical, NADPH fluorescence (AID 622;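 active means fluorescence slope higher than the sample average by over 3 SD, cut at about -0.22 in these data, passing the limit was not always enough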;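 further: slope of raw intensity against log time taken from 70 to 1610 s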); settings: recombinant KvBeta, 4-cyanobenzaldehyde reduction, at 10 µM, stronger effect = higher value
# Voltage-gated potassium channel subunit beta-2 (Rattus norvegicus), sequence (P62483 whole entry, looked up): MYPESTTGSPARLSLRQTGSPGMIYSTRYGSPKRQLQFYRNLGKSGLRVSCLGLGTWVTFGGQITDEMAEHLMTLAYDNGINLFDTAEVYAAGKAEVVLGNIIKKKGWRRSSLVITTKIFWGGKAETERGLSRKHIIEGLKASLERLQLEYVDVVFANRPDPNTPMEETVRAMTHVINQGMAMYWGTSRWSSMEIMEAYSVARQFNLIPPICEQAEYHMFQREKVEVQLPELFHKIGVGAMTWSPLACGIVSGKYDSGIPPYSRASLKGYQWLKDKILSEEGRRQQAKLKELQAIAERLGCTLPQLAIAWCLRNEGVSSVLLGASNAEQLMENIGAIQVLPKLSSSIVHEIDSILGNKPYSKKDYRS
# [7] = biological target: Voltage-gated potassium channel subunit beta-2 (Rattus norvegicus) (UniProt P62483); experiment: KvBeta positive modulators, primary screen, biochemical, NADPH fluorescence (AID 623;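 active means NADPH fluorescence slope more negative than the mean of all samples by about 3 SD, 99.7% confidence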;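 further: fluorescence intensity change per second fitted from 20 to 320 s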); settings: Recombinant KvBeta, NADPH fluorescence decrease slope, 10 min; at 10 µM; stronger effect = lower value
# [8] = biological target: Alpha-2C adrenergic receptor (Homo sapiens) (UniProt P18825); experiment: modulators of alpha2C/GIRK thallium flux, primary screen, cell-based, HEK293 alpha2C/GIRK1/2 (AID 624;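 active means fluorescence slope after compound addition differing from the mean of all screened samples at 99.7% confidence, in either direction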;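 further: slope of fluorescence ratio to pre-addition baseline per second over 15 to 24 s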); settings: thallium flux BTC fluorescence, at 10 µM, actives lie on both sides
# Alpha-2C adrenergic receptor (Homo sapiens), sequence (P18825 whole entry, looked up): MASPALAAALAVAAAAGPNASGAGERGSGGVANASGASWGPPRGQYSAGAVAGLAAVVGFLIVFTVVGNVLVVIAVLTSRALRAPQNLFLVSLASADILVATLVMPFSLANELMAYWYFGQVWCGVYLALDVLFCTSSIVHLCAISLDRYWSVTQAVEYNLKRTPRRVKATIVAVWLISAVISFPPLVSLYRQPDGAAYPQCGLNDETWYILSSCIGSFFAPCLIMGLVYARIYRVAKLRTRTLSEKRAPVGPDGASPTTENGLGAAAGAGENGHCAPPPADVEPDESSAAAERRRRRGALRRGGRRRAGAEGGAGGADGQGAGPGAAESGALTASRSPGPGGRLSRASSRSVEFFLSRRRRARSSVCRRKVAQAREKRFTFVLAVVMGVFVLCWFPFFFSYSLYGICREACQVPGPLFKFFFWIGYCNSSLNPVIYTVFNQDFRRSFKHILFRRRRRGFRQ
# [9] = inhibitors of larval lipid processing in zebrafish, primary screen, whole organism, PED6 fluorescence, gall bladder and intestine (AID 686;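 active means a full or partial loss of lipid-probe fluorescence in the fish gall bladder, intestine or both, judged by eye; inactive means no fluorescence loss, or compound toxic to the fish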;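 further: larvae 5 to 7 days old with five fish per well; signal comes from phospholipase A2 cleavage of quenched PED6 carried via bile; overnight exposure to compound and PED6 before scoring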); settings: Zebrafish larvae PED6 lipid processing, fluorescence scoring; screened at 20 µM (by protocol)
# [10] = inhibitors of Chlamydomonas gravitaxis, primary screen, whole organism, Chlamydomonas reinhardtii, WT vs cilia-less mutant, absorbance, 96-well (AID 463189); settings: OD600 absorbance, 2 days, at 10 µM, stronger effect = higher value;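 further: 0% = wild type cc124 cells in DMSO and 100% = ciliumless bld1 mutant cells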
# [11] = inhibitors of Sendai virus-induced IRF3 signaling, primary screen, TLR/RLR signaling modifier project, cell-based, Sendai virus stimulus, luciferase, 10K MLSCN set (AID 602276;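 active means inhibition at or above 50% at 10 µM; inactive means inhibition below 50%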;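 further: firefly luciferase from ISG56 promoter only with Renilla not read in this screen; 0% = Sendai virus plus DMSO and 100% = medium plus DMSO without virus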); settings: HEK293 RL24 IRF3 luciferase reporter, at 10 µM, stronger effect = higher value
# [12] = inhibitors of poly I:C-induced TLR3 signaling, primary screen, cell-based, poly I:C stimulus, luciferase, 10K MLSCN set (AID 602277;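 active means inhibition of the reporter signal at or above 50%; inactive means inhibition below 50%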); settings: HEK293-TLR3 RL24 IRF3 luciferase reporter, at 10 µM, stronger effect = higher value
# [13] = measured here: cell density z-score
# [14] = measured here: nuclear c-Myc green intensity z-score
# [15] = measured here: nuclear pErk red intensity z-score, stronger effect = higher value
SMILES,cell count [1],inhibition [1],inhibition of aggregation [2],nuclei count [2],inhibition [3],nuclei count [3],"z-score [4, 13]","z-score [4, 14]","z-score [4, 15]",inhibition [5],fluorescence slope [6],NADPH fluorescence slope [7],slope [8],outcome [9],inhibition [10],inhibition [11],inhibition [12]
CCCCn1cnc2c(c1=O)c1nc3ccccc3nc1n2Cc1ccc2c(c1)OCO2,588,-2% (inactive),-18.6% (inactive),101%,-78% (inactive),129%,0.775,-1.04,-0.0661,-4.7% (inactive),-0.159 (inactive),1.1e-05 (inactive),0.00729 (inactive),inactive,10.8% (inactive),7.61% (inactive),1.84% (inactive)
Cc1nc2ccccn2c(=O)c1CCN1CCC(C(=O)c2ccc(F)cc2)CC1,712,2.4% (inactive),-22.1% (inactive),103%,-63.6% (inactive),126%,2.25,1.22,-0.61,19% (inactive),-0.464 (inactive),1.2e-06 (inactive),0.00457 (inactive),inactive,0.607% (inactive) and -12.6% (inactive),19.4% (inactive),35.8% (inactive)
CC(C)NCC(O)COc1ccc(CCOCC2CC2)cc1 (configuration not stated),564,-5.6% (inactive),10.6% (inactive),102%,-146% (inactive),119%,-0.149,0.261,0.0924,1.48% (inactive),-0.454 (inactive),-2.4e-05 (inactive),0.0053 (inactive),inactive,7.04% (inactive) and 48.4% (inactive),12.5% (inactive),37.3% (inactive)
N=c1c(C(=O)NCc2ccccc2)cc2c(=O)n3ccccc3nc2n1Cc1ccco1,365,-3.1% (inactive),-10% (inactive),91.6%,-250% (inactive),133%,0.674,0.212,-1.53,9.39% (inactive),-0.375 (inactive),-4.7e-05 (inactive),0.00267 (inactive),inactive,-4.74% (inactive),-0.117% (inactive),19.6% (inactive)
Cc1[nH]nc2c1C(CCc1ccccc1)C(C#N)=C(N)O2 (configuration not stated),561,-10% (inactive),-13.6% (inactive),111%,-14.6% (inactive),115%,-1.62,-1.48,1.34,-9.7% (inactive),-0.498 (inactive),-3.1e-05 (inactive),0.00364 (inactive),inactive,2.48% (inactive),-8.58% (inactive),2.77% (inactive)
CC1(C)O[C@@H]2C[C@H]3[C@@H]4C[C@H](F)C5=CC(=O)CC[C@]5(C)[C@H]4[C@@H](O)C[C@]3(C)[C@]2(C(=O)CO)O1,547,-0.5% (inactive),-27.2% (inactive),54.1%,1.2% (inactive),102%,-0.857,-0.0426,0.461,-2.46% (inactive),-0.476 (inactive),-9e-05 (inactive),0.00483 (inactive),inactive,6.62% (inactive),-7.22% (inactive),22% (inactive)
Cc1ccc(Cl)c(Nc2ccccc2C(=O)O)c1Cl,583,1.3% (inactive),12.3% (inactive),91.1%,-70.5% (inactive),95.9%,-0.43,-0.511,-0.695,-8.38% (inactive),-0.487 (inactive),-4.2e-05 (inactive),0.00556 (inactive),inactive,20.2% (inactive) and 61% (active),16.4% (inactive),40.3% (inactive)
c1ccc(CN(CC2=NCCN2)c2ccccc2)cc1,455 and 493,0% (inactive) and 19.7% (inactive),9.9% (inactive) and 6.3% (inactive),97.2% and 85%,-8.6% (inactive) and -65.1% (inactive),98.7% and 128%,0.164 and -0.173,0.692 and 0.37,-0.518 and 0.488,8% (inactive) and 13.3% (inactive),-0.512 (inactive) and -0.523 (inactive),-3e-05 (inactive) and -2.5e-05 (inactive),0.00381 (inactive) and 0.00497 (inactive),inactive,-11.5% (inactive) and 25.6% (inactive),-7.89% (inactive) and 7.92% (inactive),0.563% (inactive) and 36.8% (inactive)
C#CCN(C)Cc1ccccc1,613,-8.1% (inactive),11.2% (inactive),96.3%,-105% (inactive),135%,1.46,-0.921,-1.15,13.3% (inactive),-0.461 (inactive),-3.5e-05 (inactive),0.00478 (inactive),inactive,-8.12% (inactive) and 10.4% (inactive),18.7% (inactive),42.3% (inactive)
Cc1nn(C)cc1/C=N/O,677,-4.1% (inactive),-2.1% (inactive),83.6%,-8.8% (inactive),140%,0.232,-1.13,-0.23,-1.12% (inactive),-0.494 (inactive),-0.000175 (inactive),0.00422 (inactive),inactive,7.83% (inactive),15.8% (inactive),19% (inactive)
O=C(CCCN1CC=C(n2c(=O)[nH]c3ccccc32)CC1)c1ccc(F)cc1,658,-2.1% (inactive),-8.1% (inactive),105%,-156% (inactive),128%,-0.186,0.167,0.602,19.2% (inactive),-0.516 (inactive),-7.4e-05 (inactive),0.00484 (inactive),inactive,5.84% (inactive),-12.2% (inactive),-37.3% (inactive)
